Hits are enriched below; roughly 1.8% of the tested compounds scored in any of these assays.
PME-1 primary: blocks human protein phosphatase methylesterase 1. Q9Y570. recombinant PME-1, FP-Rh probe fluorescence polarization. inhibition, % at 5.9 µM. 0.53% of 320,000 active;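 active = inhibition above the campaign mean of all compounds plus 3 SD, cut at about 26% in these data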;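 also: competitive labeling of PME-1 active site by serine hydrolase directed probe; 0% = PME-1 with DMSO and 100% = wells lacking PME-1 enzyme; inhibitors block probe labeling so polarization falls and inhibition rises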
GSTO1 counter: blocks human GSTO1 in RBBP9 counter-screen; recombinant GSTO1, activity-based probe fluorescence polarization; inhibition, % at 5.96 µM; 1.1% of 300,000 active; AID 1974;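 active = inhibition above the campaign mean inhibition plus 3 SD, cut at about 35% in these data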;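 also: 0% = GSTO1-1 with DMSO and 100% = wells lacking GSTO1-1 enzyme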
Target sequence (P78417 whole entry, looked up): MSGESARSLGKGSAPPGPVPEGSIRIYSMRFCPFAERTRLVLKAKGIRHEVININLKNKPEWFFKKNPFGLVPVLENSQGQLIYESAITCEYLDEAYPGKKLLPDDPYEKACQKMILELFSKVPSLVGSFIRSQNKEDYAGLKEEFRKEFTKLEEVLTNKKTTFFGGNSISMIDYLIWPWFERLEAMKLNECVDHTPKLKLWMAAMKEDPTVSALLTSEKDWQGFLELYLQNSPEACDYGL
PAD4 inh: inhibitors of human PAD4 | Q9UM07 | recombinant PAD4, RCA probe fluorescence polarization | inhibition, % at 6.36 µM | 0.41% of 330,000 active | AID 485272;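 active = percent inhibition above a cutoff equal to the mean of all tested compounds plus 3 SD, cut at about 15% in these data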;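 also: 0% = PAD4 with RCA probe and DMSO and 100% = probe without PAD4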
Fam108B inh: blocks mouse Fam108B hydrolase in RBBP9 counter-screen; AID 1947; 0.33% of 300,000 active; inhibition, % at 9.51 µM; recombinant Fam108B, FP-Rh probe fluorescence polarization;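 active = inhibition above the screen mean inhibition plus 3 SD, computed separately per campaign, cut at about 18% in these data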;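 also: inhibitors lower polarization as less probe binds the enzyme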
LYPLA2 counter: LYPLA2 (human) inhibition in PME1 counter-screen. O95372. recombinant LYPLA2, FP-Rh probe fluorescence polarization. inhibition, % at 5.9 µM. 0.38% of 320,000 active;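 active = inhibition above the screen-wide mean plus 3 SD, limit set per campaign, cut at about 26% in these data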;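 also: 0% = LYPLA2 with DMSO and 100% = wells lacking LYPLA2 enzyme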
Target sequence (O95372 whole entry, looked up): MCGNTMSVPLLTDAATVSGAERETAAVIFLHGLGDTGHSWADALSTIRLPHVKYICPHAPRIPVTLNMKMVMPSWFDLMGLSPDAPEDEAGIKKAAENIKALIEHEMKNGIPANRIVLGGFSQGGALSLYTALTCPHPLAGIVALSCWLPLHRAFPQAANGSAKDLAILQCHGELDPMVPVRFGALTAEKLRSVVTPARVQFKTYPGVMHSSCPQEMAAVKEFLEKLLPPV
LYPLA1 counter: counter-screen for PME1 inhibitors: inhibitors of human LYPLA1; inhibition, % at 5.9 µM; 0.16% of 320,000 active; AID 2174; recombinant LYPLA1, FP-Rh probe fluorescence polarization; O75608;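 active = inhibition above the mean of all tested compounds plus 3 SD, set per campaign, cut at about 14% in these data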;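 also: inhibitors block serine hydrolase probe labeling of LYPLA1 so polarization falls; 0% = enzyme with DMSO and 100% = wells lacking LYPLA1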
Target sequence (O75608 whole entry, looked up): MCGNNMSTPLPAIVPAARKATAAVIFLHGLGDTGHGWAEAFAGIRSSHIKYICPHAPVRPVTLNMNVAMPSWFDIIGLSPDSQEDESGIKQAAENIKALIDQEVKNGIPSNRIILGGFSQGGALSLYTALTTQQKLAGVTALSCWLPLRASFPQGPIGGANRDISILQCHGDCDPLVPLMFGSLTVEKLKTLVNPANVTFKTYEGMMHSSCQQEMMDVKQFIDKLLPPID
Numbers without * were called inactive; x = no result shown.

SMILES | PME-1 primary | GSTO1 counter | PAD4 inh | Fam108B inh | LYPLA2 counter | LYPLA1 counter
Cc1c(Cl)cccc1Nc1nc(N)nc(CSc2nc3ccccc3s2)n1 | 33.2* | 0.5 | -3.6 | -10.3 | -12.8 | 0.5
O=C(CSc1nnc(SCc2ccccc2Cl)s1)N/N=C/c1c[nH]c2ccccc12 | 35.6* | 3.6 | 1.4 | 13.1 | 25.8 | -9.2
Cc1cc(C)c2[nH]c(O)c(N=NC3=NC(=O)CS3)c2c1 | 28.2* | 21.2 | 4.3 | 4.9 | -1.6 | 2.5
CC(=O)c1ccc(NC(=O)COC(=O)CCc2ccc(S(=O)(=O)N3CCOCC3)cc2)cc1 | -1.8 | 1.7 | -1.6 | 2.8 | 0.1 | 0.6
O=C(CN1CCCC1)Nc1cc(C(F)(F)F)ccc1Cl | -3.5 | -1.2 | 4.5 | -3.3 | -1.6 | -1.0
Cc1nnc(NN)n(N)c1=O | -2.3 | 36.7* | 2.1 | -1.6 | 3.5 | -0.4
CCOC(=O)CSc1nc2cc3c(cc2cc1C#N)OCCO3 | 34.2* | 11.0 | -2.0 | -1.7 | -4.0 | -2.4
COc1ccc(NC(=O)C(Cc2ccccc2)n2cccc2)c(OC)c1 (stereo unspecified) | 8.1 | -5.7 | 4.7 | 4.6 | 1.7 | -3.0
CCCN(CC(=O)Nc1ccccc1C)C(=O)COc1c(C)cccc1C | 0.1 | x | -0.3 | x | 3.0 | -1.3
CCc1cc(C(=O)N=Nc2c(O)[nH]c3ccc([N+](=O)[O-])cc23)c2ccccc2n1 | -1.0 | 43.3* | -7.1 | 9.2 | -8.1 | -12.4
N=C1/C(=C\c2coc3ccc(O)cc3c2=O)C(=O)N=C2SC=CN12 | 0.2 | 56.5* | -11.6 | 9.1 | -11.2 | -12.8
Oc1cc(Br)ccc1C=Nc1ccc(N2CCCCC2)cc1 | 0.2 | 53.0* | 9.8 | -0.9 | 9.5 | 5.1
COc1cc(CN2CCNC(=O)C2CC(=O)O)cc(OC)c1 (stereo unspecified) | -1.2 | 6.3 | -0.1 | 2.3 | 0.5 | 2.3
O=C(Nc1ccc(C(=O)N2CCN(c3ccc(F)cc3)CC2)cc1)C1=CSCCO1 | 3.1 | -0.5 | -3.7 | 0.6 | 20.2 | 1.4
Cc1cc(C)n(-c2ccc(C(=O)OCC(=O)N3CCN(c4ccccc4)CC3)cc2)n1 | x | x | -2.8 | x | x | x
O=C(O)/C=C\C(=O)Nc1ccc(N2CCN(c3ccc(Cl)c(Cl)c3)CC2)cc1 | -1.5 | 27.9 | -3.1 | 3.7 | -1.0 | -4.2
CN(C)Cc1nnnn1-c1cccc(-n2nnnc2CN(C)C)c1 | 6.4 | 2.8 | 1.2 | 3.4 | 5.8 | -0.6
O=[N+]([O-])c1ccc(Oc2ccc(S(=O)(=O)Nc3ccccc3)cc2)cc1 | -16.1 | 0.2 | 1.8 | -5.1 | -4.3 | -8.0
CC1=Nc2ccccc2/C1=C/c1sc(=N)n(-c2nccs2)c1O | 39.2* | 10.0 | -7.3 | 12.7 | 0.0 | 4.3
Cc1ncc(CO)c(/C=N/NC(=S)Nc2ccc(Cl)c(Cl)c2)c1O | 27.4* | -9.2 | 2.3 | 16.1 | -0.4 | -7.0
Cc1cc2ccccn2c1C(=O)c1ccc([N+](=O)[O-])o1 | 17.2 | 86.4* | -0.7 | 4.1 | 8.8 | 2.6
Cc1ccc(-n2nc(C)c3c2OC(N)=C(C#N)C3c2ccoc2)cc1 (stereo unspecified) | 5.6 | 35.6* | -11.0 | 0.9 | 2.4 | 2.3
Cn1c(=O)[nH]c(=O)c2c1nc(N/N=C/C(Br)=C/c1ccccc1)n2CCO | 1.4 | 35.1* | -0.9 | -2.5 | 0.9 | -0.7
O=[N+]([O-])c1cc(CN2CCCC2)c2cccnc2c1O | -14.3 | 46.7* | -23.9 | 7.2 | -2.1 | -5.2
N/C(=N\NC(=O)c1ccccc1Cl)c1cc2ccccc2oc1=O | 0.3 | -1.7 | 3.7 | 0.8 | -2.6 | -3.0
SMILES | PME-1 primary | GSTO1 counter | PAD4 inh | Fam108B inh | LYPLA2 counter | LYPLA1 counter
O=C(N=Nc1c(O)n(Cc2ccccc2)c2ccccc12)c1cc2ccccc2cc1O | 51.1* | -2.2 | -2.5 | 1.4 | 0.0 | -3.8
CCOc1ccc(NCc2nnc(SCc3ccc(Cl)cc3)n2-c2ccccc2)cc1 | 12.5 | 1.3 | 1.6 | 1.2 | -5.0 | -4.3
CCOC(=O)NC1(Nc2ccc(C)cc2)Oc2ccccc2O1 | 4.0 | 81.7* | -2.7 | 1.7 | -5.2 | -4.3
CCCCCn1c(N(C)Cc2ccccc2)nc2c1c(=O)[nH]c(=O)n2C | -0.1 | 6.4 | 4.4 | 6.2 | -4.3 | 1.4
CN(C)CCCNS(=O)(=O)c1ccc(-n2nnc3ccccc32)c([N+](=O)[O-])c1 | -5.2 | 9.9 | 1.1 | -0.8 | -1.2 | -3.3
N#Cc1ccccc1Cn1c(=O)n(-c2ccc(CC(=O)NCc3ccco3)cc2)c(=O)c2sccc21 | 37.3* | 4.8 | -3.3 | -0.7 | -2.7 | -2.4
O=C(NC(=S)Nc1ccc2[nH]c(=O)[nH]c2c1)c1ccccc1F | 8.5 | -12.7 | -1.5 | -3.3 | 3.9 | -1.4
N#C/C(=C/c1ccc(N2CCCC2)c([N+](=O)[O-])c1)c1nc2ccccc2[nH]1 | 28.9* | -2.7 | -2.3 | 3.8 | 7.0 | 2.6
COc1ccc(/C=C2\CN(Cc3ccccc3)C/C(=C\c3ccc(OC)c(O)c3)C2=O)cc1O | 26.6* | 17.3 | 0.0 | 16.4 | 14.8 | -4.1
CCc1nnc(NC(=O)CSc2nc3c(c(=O)n2CC)SC(C)C3)s1 (stereo unspecified) | 7.0 | 35.1* | -2.7 | -2.3 | -1.6 | -1.3
Cc1cc(C)c(NC(=O)COC(=O)c2cccc3c2C(=O)c2ccccc2C3=O)c(C)c1 | 46.4* | -2.6 | -5.5 | 9.7 | 2.3 | -5.4
O=C(CCNS(=O)(=O)c1ccc(Br)cc1)Nc1cccc(F)c1 | 4.0 | 1.1 | -4.0 | 2.3 | 2.0 | -1.6
O=C(CSc1cccc(C(F)(F)F)c1)Nc1cc(S(=O)(=O)N2CCCC2)ccc1Cl | 48.6* | -3.7 | 0.9 | -5.5 | -15.2 | -7.4
COC(=O)c1ccc(C(=O)OC)c(NC(=O)CSc2n[nH]c(N)n2)c1 | x | x | -0.1 | x | x | x
CCCc1cc(=O)[nH]c(SCC(=O)N(C)C2CCCCC2)n1 | 1.5 | x | 7.4 | x | 3.4 | 1.2
O=C(CCS(=O)(=O)c1ccc(Br)s1)N1CCc2ccccc21 | 5.5 | 35.9* | -4.5 | -2.2 | -1.2 | -2.7
NS(=O)(=O)c1cccc(NC(=O)CNC(=O)CC23CC4CC(CC(C4)C2)C3)c1 | 5.2 | 6.6 | -3.7 | -4.8 | -1.4 | -0.4
Cc1ccc(NC(=O)CSC(C)c2nc3ccccc3c(=O)[nH]2)cc1 (stereo unspecified) | 3.8 | -5.2 | -9.6 | -4.9 | -0.7 | -1.2
Cc1ccc(C(CC(=O)NCCCN(C)C)c2ccc(OC(C)C)cc2)cc1 (stereo unspecified) | -0.6 | 4.3 | -1.2 | 1.9 | 3.0 | 1.7
COc1cccc(OC)c1C(=O)Nc1ccc(N2CCN(C(=O)c3cccs3)CC2)cc1 | -3.5 | -6.7 | -0.8 | -0.5 | -0.3 | 2.0
Cc1nc2ccc(NS(=O)(=O)c3ccc(Br)cc3)cc2s1 | -100.5 | x | -4.4 | x | -1.4 | -2.7
O=c1oc2cc(O)ccc2s1 | 4.4 | 53.0* | -3.1 | 0.3 | -0.6 | 1.2
CN1CCC(=C2c3ccccc3C(O)c3ccccc32)CC1 (stereo unspecified) | -1.5 | -3.9 | -2.4 | 3.4 | -4.9 | 2.2
O=C(Nc1nc(-c2ccccn2)cs1)c1ccc(Cl)s1 | -8.4 | 44.5* | -1.1 | -12.5 | 2.5 | -4.3
